Experimental data published in publication PMC7819943, “Rice protein-binding microarrays: a tool to detect cis-acting elements near promoter regions in rice”.
The full ranking holds about 35,000 sequences; the median of “fluorescence intensity (a.u.)” is about 10,000, and the highest 2% start at about 52,000. The sample as a whole holds a higher share of the highest values than the screen did.

These sequences were tested against T1, OsWOX13 (Oryza sativa, UniProt Q5QMM3 1-267) (assay: protein-binding microarray (RPBM); PBS, 2% BSA, 51.3 ng/ul salmon testes DNA, 50 uM zinc acetate, 200 nM TF, 25 C, 1 h; high values mean tight binding). Details: protein: recombinant; tags: N-terminal polyhistidine and DsRed monomer fusion (pET32a); label: CyDye5-dUTP incorporated in the synthesized complementary strand; 3' TTTTT single-stranded linker to array surface; dsDNA, one strand shown.
T1 sequence: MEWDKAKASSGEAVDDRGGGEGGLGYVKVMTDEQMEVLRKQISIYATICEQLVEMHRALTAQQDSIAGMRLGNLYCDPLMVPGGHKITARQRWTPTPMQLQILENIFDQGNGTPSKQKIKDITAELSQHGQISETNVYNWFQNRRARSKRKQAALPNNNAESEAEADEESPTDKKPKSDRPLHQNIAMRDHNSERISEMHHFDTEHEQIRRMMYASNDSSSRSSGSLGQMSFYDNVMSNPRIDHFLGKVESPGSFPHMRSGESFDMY
Method in brief: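 The binding signal for each feature is its fluorescence intensity in arbitrary units. An Axon 4000B scanner was used to read a custom Agilent array that had been made double-stranded with Cy5-dUTP primer extension, blocked with 2% BSA, incubated at 25 °C for 1 h with 200 nM protein in PBS, 2% BSA, salmon testes DNA and 50 µM zinc acetate, and washed. The protein was an N-terminal polyhistidine–DsRed transcription factor fusion from E. coli BL21-CodonPlus, purified on Ni–NTA.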

Row | Sequence | binding signal
1 | AAAAGGATATGATTTGAAATGGCATTAAAGTGAATAGGCCCGGAGTCACCTAGTGCAG | 4540 fluorescence intensity (a.u.)
2 | CCCATGTAGATTGGGCCTGCTTAGTGAAGTCTCACGTAGCCGGAGTCACCTAGTGCAG | 5240 fluorescence intensity (a.u.)
3 | CTGCAACTAAATTTTAGGATTAATTTAAGGAACTTTCGGGCGGAGTCACCTAGTGCAG | 11300 fluorescence intensity (a.u.)
4 | ACTGATTAGTGGATATGCTTTATATATGTAATTAGGATGCCGGAGTCACCTAGTGCAG | 53000 fluorescence intensity (a.u.)
5 | GGTTTAATTAATTAATCGCGCCAACCCAGATGCTAATCAGCGGAGTCACCTAGTGCAG | 50200 fluorescence intensity (a.u.)
6 | ATTGATGATTGAAATTTGCTGTGCAAATCGAGAACTGAAGCGGAGTCACCTAGTGCAG | 53500 fluorescence intensity (a.u.)
7 | AATATTAGTATTAATTGATAAAAGTTCGTCACGCGAGTTACGGAGTCACCTAGTGCAG | 18200 fluorescence intensity (a.u.)
8 | AGTTATTGACAGTGACTAATCTACCTAATCCGTAGATTAACGGAGTCACCTAGTGCAG | 12500 fluorescence intensity (a.u.)
9 | TATTAAATTGACTATAGATGATTTGGAGCTAGTAATTGGCCGGAGTCACCTAGTGCAG | 36800 fluorescence intensity (a.u.)
10 | GATGAAACATTTGACATGAACTAAATTTTGTTCGGCAGTTCGGAGTCACCTAGTGCAG | 5180 fluorescence intensity (a.u.)
11 | TTTGTGATTAAGCTCTTGGTCTCGTCTCCGCGAGCTCAGCCGGAGTCACCTAGTGCAG | 5540 fluorescence intensity (a.u.)
12 | TGAAATTTCTCTTCATTTTGTTTTAAATCCTGGACAGACACGGAGTCACCTAGTGCAG | 3370 fluorescence intensity (a.u.)
13 | TTTTAGTAAATTAATAAATATTTATTTTGTTATTTAATACCGGAGTCACCTAGTGCAG | 13200 fluorescence intensity (a.u.)
14 | TTTTAGGTTAATTACTTCTATTGGTCAACTCAATATGCAGCGGAGTCACCTAGTGCAG | 5660 fluorescence intensity (a.u.)
15 | CTGTGATAATCTGTCTTCCTGTGATACCAGCACTGTTTCCCGGAGTCACCTAGTGCAG | 3340 fluorescence intensity (a.u.)
16 | AGCCTAATTAATCCGTCATTAGCAAATATTTACTGTAGCACGGAGTCACCTAGTGCAG | 28400 fluorescence intensity (a.u.)
17 | CAAATTCCAATCATCTCCAAAACCACTTCGCAAATAAATTCGGAGTCACCTAGTGCAG | 17900 fluorescence intensity (a.u.)
18 | AAAGGGATGAGATTGAAGCAATTCCCGTGACTAGAAAACGCGGAGTCACCTAGTGCAG | 3320 fluorescence intensity (a.u.)
19 | CACTATAGTTACAGTGTAATTACATGCAAGTTACAGTGTACGGAGTCACCTAGTGCAG | 5020 fluorescence intensity (a.u.)
20 | TAATTGATTAGCAGTAAGGTATTGGTTGTCCAATCTTGCTCGGAGTCACCTAGTGCAG | 58400 fluorescence intensity (a.u.)
21 | GAAAATAGTATGATTGAAAATGACGTAAAGTGAATAGACCCGGAGTCACCTAGTGCAG | 23000 fluorescence intensity (a.u.)

Row | Sequence | binding signal
22 | ACATGTTTTATCAATTAGTAGTATGGGCATATTACTAGTGCGGAGTCACCTAGTGCAG | 17800 fluorescence intensity (a.u.)
23 | ACAATTGAATGATTGATTGCAGCTCAAGCTTCAATCCGCACGGAGTCACCTAGTGCAG | 63900 fluorescence intensity (a.u.)
24 | TGTCCTCCTGCTCCTGATTGGATCGGTAGAAAGGTGGCGGCGGAGTCACCTAGTGCAG | 11000 fluorescence intensity (a.u.)
25 | TAAGCCTAATTAATTTGTCATTAGCAAATGTTTACTATAGCGGAGTCACCTAGTGCAG | 30300 fluorescence intensity (a.u.)
26 | ACACAGCTAATTAGCTCTATGACTAAATGAATAAAATGACCGGAGTCACCTAGTGCAG | 25800 fluorescence intensity (a.u.)
27 | AGTAGTTAATTGGATTGGGCCGGGCCCACCGGCCCACGGCCGGAGTCACCTAGTGCAG | 30300 fluorescence intensity (a.u.)
28 | AATACTTATTAATAATTAACATGTGTTAATTCATTGCTTCCGGAGTCACCTAGTGCAG | 13400 fluorescence intensity (a.u.)
29 | ATGATTGAATCCTATAAAATCTTGTGAAATTCCTGTGAAACGGAGTCACCTAGTGCAG | 52800 fluorescence intensity (a.u.)
30 | ATTAATTACGCGCTAATCGTTGCTCCGTTTTCCGTGCAAACGGAGTCACCTAGTGCAG | 11400 fluorescence intensity (a.u.)
31 | GCTCCAATTTAATTTCAAAATGAATTTATATATTCATTGTCGGAGTCACCTAGTGCAG | 14100 fluorescence intensity (a.u.)
32 | AAGATAGATAGATTCATCGCGATCGATCGAGCGGGAGGTACGGAGTCACCTAGTGCAG | 22500 fluorescence intensity (a.u.)
33 | GATTAATTAATTATTATCCATTGTACACTTCGAAAATTGGCGGAGTCACCTAGTGCAG | 60500 fluorescence intensity (a.u.)
34 | TAAGCCTAATTAGTCTATGATTAGCCATAAGTGCTACAGTCGGAGTCACCTAGTGCAG | 37800 fluorescence intensity (a.u.)
35 | AAGATGAGGTGATAGACTGACTAGCACTGAGCTTGCCCGGCGGAGTCACCTAGTGCAG | 14400 fluorescence intensity (a.u.)
36 | ATGGATATAAATTGATGAGTACAGTCCTGAGAACTGCAAGCGGAGTCACCTAGTGCAG | 32600 fluorescence intensity (a.u.)
37 | CGAAATTAATTAGCGAAATTAATTAACGCTTTACACAAGGCGGAGTCACCTAGTGCAG | 64900 fluorescence intensity (a.u.)
38 | AGTTTAATGGTGATAATATGATTTCAAAATCTGACAACCGCGGAGTCACCTAGTGCAG | 12500 fluorescence intensity (a.u.)
39 | CTTGCTGGTACCAATTAACATGGGTATGTTTAATTTGCTGCGGAGTCACCTAGTGCAG | 3650 fluorescence intensity (a.u.)
40 | AAGATTGAAGGCAACCAAACCAACAAGGATGGATGCTTCTCGGAGTCACCTAGTGCAG | 16500 fluorescence intensity (a.u.)
41 | TTTATCAAATTATCGTTTGTGTACTCTAGCTGGTCCTGGACGGAGTCACCTAGTGCAG | 3870 fluorescence intensity (a.u.)
42 | CACCAATCACATTAATATGATAATTCATTCACCTACCTCGCGGAGTCACCTAGTGCAG | 39700 fluorescence intensity (a.u.)
